# RORgamma inh – blocks mouse ROR gamma transcriptional activity | AID 2551 | Potency, µM (titrated, usually from 53.6 µM), without a hit: at the highest dose activity change, negative = inhibition, usual class: inhibitors | P51450 | Drosophila S2 Gal4-RORgamma UAS-luciferase reporter, 20 h | actives 5.4% (n = 310,000); further: nearly all actives have a fitted effect of over 60% in size
#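 Stable Schneider cell line, Gal4 DNA-binding domain fused to ROR gamma, UAS-luciferase. Cmpd 1 hr RT → CuSO4 700 uM final → 20 hr RT → luciferase reagent 10 min → luminescence.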
# DT40 TDP1 no CPT – qHTS for Inhibitors of human tyrosyl-DNA phosphodiesterase 1 (TDP1): qHTS in cells in absence of CPT. AID 686978, 2013. DT40 Tdp1-/- hTDP1 cells, no CPT, ATP luminescence, 48 h. actives 15% (n = 420,000). Potency, µM (titrated, usually from 46.2 µM), without a hit: at the top dose activity change, negative = growth inhibition, usual class: inhibitors; further: nearly all actives have a fitted effect of over 55% in size
#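 Readout: luminescence from CellTiter-Glo after 30 min in the dark at RT. Cells: DT40 Tdp1-/- with stable hTDP1, 400/well. Exposure: compounds alone, ≥48 hr, 37 °C.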
# Gal4-VP16 FLuc – counter-screen for ROR gamma inhibitors: Gal4-VP16 reporter; Potency, µM (series often up to 53.6 µM), inactives show at the top dose activity, negative = inhibition, usual class: inhibitors; Drosophila S2 Gal4-VP16 UAS-luciferase, luminescence, 20 h; actives 3.5% (n = 310,000);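 further: Gal4-VP16 expression switched on by copper sulfate through the metallothionein promoter; nearly all actives have a fitted effect of over 50% in size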
# ELG1 DNA repair – ELG1-dependent DNA repair inhibition; actives 2.3% (n = 330,000); Potency, µM (top dose mostly 46.1 µM), without a hit: at the highest dose activity change, negative = inhibition, usual class: inhibitors; HEK293T ELG1-luciferase reporter, luminescence, 16 h; DNA damage induced by 5-fluorouridine; further: nearly all actives have a fitted effect of over 55% in size
#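 Cells (2,000 per well) received 5-fluorouridine plus test compound or DMSO and were incubated 16 hr at 37 °C, 5% CO2. Luciferase activity was read by luminescence 30 min after ONE-Glo addition; signal suppression marked inhibition of damage-induced ELG1 function.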
# 12-LOX inh – inhibitors of human 12S-lipoxygenase ALOX12. P18054. purified 12hLO, xylenol orange hydroperoxide absorbance. Potency, µM (highest dose often 108 µM), for inactives: top-dose activity change, negative = inhibition, actives largely listed as inhibitors. actives 1.1% (n = 580,000)
# Target sequence (P18054 whole entry, looked up): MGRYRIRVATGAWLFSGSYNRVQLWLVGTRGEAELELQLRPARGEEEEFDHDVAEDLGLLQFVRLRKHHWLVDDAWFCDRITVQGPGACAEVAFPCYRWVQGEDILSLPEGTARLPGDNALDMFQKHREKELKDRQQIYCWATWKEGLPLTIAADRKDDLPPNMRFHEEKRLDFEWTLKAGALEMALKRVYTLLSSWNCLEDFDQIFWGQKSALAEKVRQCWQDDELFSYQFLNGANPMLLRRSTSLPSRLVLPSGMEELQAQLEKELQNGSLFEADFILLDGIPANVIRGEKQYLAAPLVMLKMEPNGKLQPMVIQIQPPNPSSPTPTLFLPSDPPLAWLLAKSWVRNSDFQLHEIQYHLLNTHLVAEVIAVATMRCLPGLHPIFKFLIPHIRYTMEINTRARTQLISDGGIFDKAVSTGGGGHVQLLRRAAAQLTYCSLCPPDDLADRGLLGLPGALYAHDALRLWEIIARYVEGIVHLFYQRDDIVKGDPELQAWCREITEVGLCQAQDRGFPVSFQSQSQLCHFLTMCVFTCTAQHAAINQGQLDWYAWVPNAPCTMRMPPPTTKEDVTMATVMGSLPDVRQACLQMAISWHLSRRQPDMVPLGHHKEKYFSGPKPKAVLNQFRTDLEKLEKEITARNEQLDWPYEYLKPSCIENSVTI
#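 Purified human 12hLO (150 nM final) in 25 mM Hepes, 0.01% Triton X-100, pH 7.0 was preincubated 15 min at room temperature with compound. Then 40 uM arachidonic acid was added, 30 min. Hydroperoxide was read by Fe-XO absorbance ratio 573/405 nm.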
# DT40 TDP1 CPT – DT40-hTDP1 cell growth loss with CPT. chicken DT40 Tdp1-/-;hTDP1 cells + 20 nM CPT, ATP luminescence, 48 h. Potency, µM (titrated, usually from 46.2 µM), for the others: top-dose activity change, negative = growth inhibition, usual class: inhibitors. actives 12% (n = 420,000). AID 686979; further: nearly all actives have a fitted effect of over 55% in size
#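 Cell growth measured by CellTiter-Glo luminescence after a minimum 48 h, 37 C compound exposure with 20 nM CPT in Tdp1-knockout DT40 cells stably expressing hTDP1, seeded 400/well; qHTS titration format.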
# Numbers without * were called inactive; ? = inconclusive; . = no result shown; [ ] = dose if it differs, or a comment. Most compounds without a hit are left out; they make up all but 15% or so of the library. The call rests on the fitted dose curve; in most records, active means well fitted curve in the direction sought with a large enough effect; inconclusive means small, poorly fitted or top-dose-only effect, or another doubt; inactive means no such curve, though single readings can be large; an effect the other way counts as inactive or inconclusive. On the % scale 0 is the no-effect control and ±100 the full control effect; potency means the concentration at half of the fitted maximal effect.
SMILES,RORgamma inh,DT40 TDP1 no CPT,Gal4-VP16 FLuc,ELG1 DNA repair,12-LOX inh,DT40 TDP1 CPT
CCOc1ccc(NC(=O)CN(C)C(=O)c2ccccc2OCc2c(C)noc2C)cc1OCC,.,0.651µM*,.,-0.2%,4.8%,?
O=C1Nc2cc3c(cc2C1=O)sc1ccccc13,?,29.1µM*,-25.4%,-18.3%,33.3%,20.6µM*
Cn1c(Sc2ccc(Br)cc2)c(C=O)c2ccccc21,20.7%,13µM*,2.1%,?,0.9%,?
O=C(C1CCc2nnc(C3CCN([S+](=O)([O-])c4ccccc4)CC3)n21)N1CCN(c2ncccn2)CC1 (stereo not drawn),.,.,.,.,-1.8%[6.33 µM],.
FC(F)(F)c1cc(CCN2CCNC[C@H]2Cc2cccc3ccccc23)cc(C(F)(F)F)c1,.,8.2µM*,.,?,?,8.2µM*
NC(N)=Nc1nc(-c2ccccc2)c2cc(F)ccc2n1,-26.9%,11.6µM*,-8.1%,-0.1%,-14.1%,20.6µM*
CC(/C=C/c1ccco1)=N\NC(=O)C(O)c1ccccc1 (stereo not drawn),-37.8%,-15.5%,-4.2%,?,3.4%,-1.5%
CCOc1ccc(Nc2nc3c(S(=O)(=O)c4ccc(C(C)C)cc4)nnn3c3ccsc23)cc1,.,?,.,.,-15.9%,?
C=CCN1/C(=C(\C#N)C2=NS(=O)(=O)c3ccccc32)N(C)c2ccccc21,11.2µM*,-2.6%,?,0.0%,0.0%,1.0%
CCC(=O)N1CCN(c2nc3c(s2)CN(C(=O)CC)CC3)CC1,.,.,.,.,8.2%,.
Cc1nc(C)c(C(=O)N2CCCC(C(=O)c3ccc(Cl)cc3C)C2)s1 (stereo not drawn),?,?,-19.9%,-7.0%,-29.3%,18.4µM*
O=S(=O)(CC(CN1CCCC1)N1CCCC1)c1ccc2ccccc2c1 (stereo not drawn),?,4.61µM*,11.2µM*,11.6µM*,-18.2%,3.26µM*
CN(CCC1(O)CCCC1)C(=O)C1CCC(=O)N(Cc2ccccc2F)C1 (stereo not drawn),.,.,.,.,-5.5%,.
O=C(CCc1c[nH]c2ccccc12)NC1(c2ccccc2)CCC1,.,.,.,.,-42.6%,.
COc1cc(C(=O)NCC(c2ccco2)N2CCc3ccccc32)cc(OC)c1OC (stereo not drawn),.,9.2µM*,.,?,?,?
N#Cc1ccc(CN2CCC(N3CCNC3=O)CC2)cc1,.,.,.,.,0.5%[12.5 µM],.
CCOc1ccc(-n2c(=S)sc3c(=O)[nH]c(SCC(=O)N4CCC(C)CC4)nc32)cc1,4.7%,?,13.4%,-10.0%,44.7µM*,-26.0%
C1=C(CCNc2ncnc3c2[nH]c2ccccc23)CCCC1,7.94µM*,0.411µM*,0.708µM*,18.0%,?,0.731µM*
Cc1nc(Nc2ccccc2)sc1-c1ccccc1,11.2µM*,?,11.2µM*,?,?,?
Nc1nc2ccccc2cc1C(=O)NCc1cccs1,.,7.31µM*,.,.,5.0%,9.2µM*
C=CCn1c(SCC(=O)NCC)nnc1-c1cc2c(s1)CCC(CC)C2 (stereo not drawn),43.6%,16.4µM*,2.8%,?,-6.1%,23.1µM*
CNC(=O)c1ccc(NC(=O)CSCc2csc(-c3ccccc3)n2)cc1,.,.,.,.,-3.3%,.
COc1cc(C(=O)NC(=S)N(CCc2ccccc2)CCc2ccccc2)cc(OC)c1OC,0.398µM*,20.6µM*,0.794µM*,18.4µM*,?,23.1µM*
Nc1nc(Nc2cccc(Cl)c2)sc1C(=O)c1ccc(F)cc1,.,23.1µM*,.,.,12.0%,18.4µM*
CCOc1ccc(C(=O)NCCc2sc(-c3ccc(C)cc3)nc2C)cc1,.,?,.,.,-17.4%,23.1µM*
SMILES,RORgamma inh,DT40 TDP1 no CPT,Gal4-VP16 FLuc,ELG1 DNA repair,12-LOX inh,DT40 TDP1 CPT
O=C(COCC(=O)Nc1cccc(C(F)(F)F)c1)Nc1cccc(C(F)(F)F)c1,22.4µM*,25.9µM*,?,-1.0%,-9.0%,?
S=C1NC[C@H](CC2CCCCC2)N1CCc1cccc2ccccc12,0.251µM*,?,0.631µM*,-14.2%,25.1µM*,?
COc1cc(CN(C)CC(=O)N2c3ccccc3NC(=O)CC2C)ccc1OC(F)F (stereo not drawn),.,.,.,.,6.2%,.
CC1CCN(c2nnc(-n3cccc3CN3CCN(C4CCCCC4)CC3)s2)CC1,.,.,.,.,41.4%,.
COc1cccc(C(=O)c2oc3cc(NC(C)=O)ccc3c2C)c1,.,.,.,.,-59.0%,.
Cc1nnc(N2CCCC(C(=O)NCc3ccccc3F)C2)c2nn(-c3ccccc3)c(C)c12 (stereo not drawn),0.0%,0.9%,0.2%,-1.0%,0.0%,?
COc1ccccc1CN(C)C(=O)c1ccccc1Sc1ccccc1C#N,-0.9%,?,-21.9%,5.8%,-4.8%,?
COc1ccccc1NS(=O)(=O)c1cc(NC(=O)c2sccc2C)ccc1N1CCOCC1,10.0%,?,7.4%,-11.5%,0.0%,20.6µM*
CC(O)c1cc2n(n1)CCCN(C(=O)CCc1cn3ccccc3n1)C2 (stereo not drawn),.,.,.,.,33.5%,.
COc1ccc(C2CC(c3ccccc3)=NN2C(=O)CSc2nnc(-c3ccccc3)o2)cc1 (stereo not drawn),.,.,.,.,4.1%,.
O=C1Nc2ccccc2O[C@H]2C[C@@H]1N(Cc1ccccc1Cl)C2,.,.,.,.,-6.7%[176 µM],.
Cc1cccc(/C=C/C(=O)c2cc3ccccc3o2)c1,.,.,.,.,-0.6%,.
COCCNC(=O)C1(C)Cc2c(-c3ccc4c(c3)OCO4)ccnc2O1 (stereo not drawn),.,8.2µM*,.,.,2.6%,11.6µM*
Cc1cc(C(=O)COC(=O)c2n[nH]c(=O)c3ccccc23)c(C)n1C,.,-26.0%,.,?,12.5%,-9.9%
COc1ccc(-c2cc(C(F)(F)F)nc(SCC(=O)N3CCC(C)CC3)n2)cc1,.,?,.,.,-0.7%,?
Cc1[nH]c(=O)[nH]c(=O)c1/C=N/NC(=O)[C@H](C)N,112µM*,?,?,5.7%,0.0%,-3.6%
Clc1ccc(N/N=C/c2cccc(/C=N/Nc3ccc(Cl)c(Cl)c3)c2)cc1Cl,.,.,.,.,0.708µM*,.

# Assay outcomes deposited in PubChem by National Center for Advancing Translational Sciences (NCATS).
